From PubChem BioAssay (NCI)
Compounds without any hit were thinned out: in the full panel of roughly 83,000, 20% have a hit.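 Note: values are percent growth. 100 is the growth of untreated cells, values between 100 and 0 indicate rising inhibition; between -100 and 0 indicates cell death.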 Values without a mark were called inactive. Activity calls are given as the source filed them. How the source made its calls: active means growth percent below 10; inactive means the rest.

How the values were obtained:
Assay in all cases: NCI-60 one-dose screen, 48 h (100 = growth as untreated, 0 = no growth, -100 = all killed)
Details in all cases: 10 µM unless noted
[1] = tested on: HCT-15 colon
[2] = tested on: HT29 colon
[3] = tested on: SNB-75 CNS
[4] = tested on: SNB-19 CNS
[5] = tested on: U251 CNS
[6] = tested on: PC-3 prostate
[7] = tested on: SK-MEL-5 melanoma
[8] = tested on: UACC-62 melanoma
[9] = tested on: LOX IMVI melanoma
[10] = tested on: SK-MEL-28 melanoma

SMILES | growth [1] | growth [2] | growth [3] | growth [4] | growth [5] | growth [6] | growth [7] | growth [8] | growth [9] | growth [10]
N/C(=N\c1nc2ccccc2s1)NC(=O)Nc1ccccc1 | 23.4% | 14.3% | 31.4% | 32.1% | 21% | 57.1% | 32.5% | 21% | 34.7% | 72.3%
COc1ccc(-c2nc3cc(C(=O)NC4CCCCC4)ccc3n2C2CCCCC2)cc1 | 21.5% | 38.3% | 91.6% | 109% | 91.5% | 95.8% | 65.3% | 95.3% | 76.9% | 100%
FC(F)(F)c1cccc(-c2nnn(Cc3cc(-c4cccc(Cl)c4)no3)n2)c1 | 105% | 103% | 88.9% | 97.7% | 104% | 104% | 101% | 103% | 99.4% | 112%
O=C1NCCS(=O)(=O)/C1=C\C=C\c1cccc(C(F)(F)F)c1 | 10.2% | 16.8% | 71.2% | 49.6% | 36% | 37.5% | 34.5% | -15% (active) | -73.6% (active) | 28.7%
COc1ccc(-c2ccc(-c3ccc(C(=N)N)o3)o2)cc1 | -7.49% (active) | -9.08% (active) | 43.6% | 15.5% | -29.3% (active) | 25.5% | 25.6% | -61.1% (active) | -58.1% (active) | 71.1%
CCCCCCCCCCCCCC[n+]1ccc2c(C)c3c(c(C)c2c1)c1cc(O)ccc1n3CC | 19.9% | 4.46% (active) | -59.9% (active) | -77.9% (active) | -89% (active) | -88% (active) | -89.9% (active) | -68.5% (active) | -70% (active) | -93.9% (active)
COc1cc(OCc2cccc(-c3ccccc3)c2C)cc(OC)c1CN1CCCCC1C(=O)NCCOCCOCCN (stereo not given) | 87.9% | 5.46% (active) | 73.8% | 67.9% | 25.7% | 74.6% | 87.2% | 99.4% | -73.7% (active) | 87.7%
CC(=O)Cc1nsc(NC(=O)c2cc(-c3cc(Cl)ccc3Cl)oc2C)n1 | 103% | 107% | 94.7% | 102% | 97.4% | 96.8% | 99.1% | 95% | 96.3% | 108%
COc1ccc(C2=C/C(=C\c3ccccc3O)C(=O)N2Cc2ccccc2)cc1 | 67.6% | 102% | 92.3% | 82.3% | 83.9% | 52.2% | 66.2% | 63.9% | 81% | 79.9%
COc1cc(-c2ccc(-c3ccc(C(=N)N)s3)s2)cc(OC)c1OC | 13.6% | 4.42% (active) | 75.5% | 47.6% | 1.13% (active) | 47.1% | 23.2% | 81.3% | -63.3% (active) | 7.05% (active)
CCOC(=O)/C(=C\c1ccccc1Cl)P(=O)(OCC)OCC | 34.4% | 34.7% | 51% | 84.8% | 66.3% | 45.8% | 79.5% | 56.7% | 0.286% (active) | 65.2%
O=C1N/C(=N/N=C(c2ccccc2)c2ccccc2)S/C1=C\c1ccc(Br)cc1 | 97.8% | 81.8% | 101% | 100% | 91.3% | 89.8% | 97.2% | 79.8% | 98.5% | 112%
Nc1ncc(-c2ccc3ncnc(N4CCc5ccc(Cl)cc54)c3c2)cn1 | 7.19% (active) | 1.74% (active) | -11.6% (active) | 14.1% | 9.31% (active) | 8.82% (active) | -52.2% (active) | -23.6% (active) | 1.27% (active) | -6.35% (active)
CCN(CC)CCOc1ccc(/C(=C(\C)Cc2ccc(OC)cc2)c2ccc(O)cc2)cc1 | 5.11% (active) | -70.5% (active) | 25.1% | 26.6% | -30.3% (active) | 15.2% | -96.4% (active) | -70.7% (active) | -64.9% (active) | -71% (active)
Oc1ccc(Cc2ccc(O)c3ncccc23)c2cccnc12 | 13.1% | 57.6% | 12.9% | 15.9% | 6.14% (active) | 5.52% (active) | -47.3% (active) | 1.18% (active) | 16.7% | 30.3%
CCN1C(=O)N(CC)C2C1NC(=S)N2/N=C/C=C/c1ccccc1 (stereo not given) | 12.4% | 3.6% (active) | 42.2% | 19.5% | 15.5% | 20.6% | -30% (active) | 23% | 14.3% | 61%
COc1ccc2c(c1)c(-c1nc(-c3cn(C)c4ccncc34)cs1)cn2C | -22.1% (active) | -58.1% (active) | 120% | 20.9% | -74.9% (active) | -17.1% (active) | -22.8% (active) | 107% | -92.3% (active) | 86.8%
CCOc1cc(\C=N/N=C(N)/C(N)=N\N=C/c2ccc(O)c(OCC)c2)ccc1O | 101% | -46.5% (active) | 116% | 109% | 95.8% | 82.4% | 94.2% | 95.3% | 103% | 103%
O=C(O)/C=C/c1cn(-c2ccccc2)nc1-c1ccc(F)cc1 | 101% | 107% | 87.9% | 92.2% | 96.2% | 84.4% | 93.9% | 88.3% | 95.2% | 104%
COc1ccc(C(=O)C2OC3=C(C(=O)CC(C)(C)C3)C2c2cccc(Oc3ccccc3)c2)cc1 (stereo not given) | 89.3% | 91.1% | 86.9% | 92.8% | 88.9% | 81.3% | 90.7% | 72.6% | 92.3% | 103%
CCOC(=O)c1c(NC(=S)Nc2ccc([N+](=O)[O-])cc2)sc2c1CCCCC2 | 66.6% | 105% | 86.6% | 82.2% | 76.6% | 43.6% | 42.6% | 47.8% | 84.4% | 85.5%
O=C1C(Nc2ccc(Br)cc2)=C(I)C(=O)c2ncccc21 | 6.76% (active) | 54.7% | 26.4% | 68.3% | 32% | 39.3% | -17.7% (active) | 9.48% (active) | -3% (active) | 63.7%
CCCCCCCCCCCCCCCCCCOc1ccccc1CC(=O)OCC[N+]1(C)CCCCC1 | 86.3% | 31.7% | 46.3% | 50.6% | 36.9% | 3.03% (active) | -2.94% (active) | 33.8% | 1.71% (active) | 62.5%
Clc1nc(N2CCC[N+]3(CC2)CC[N+]2(CCCNCC2)CC3)nc(N2CCC[N+]3(CC2)CC[N+]2(CCCNCC2)CC3)n1 (stereo not given) | 83.2% | 54.9% | 123% | 112% | 91.7% | 101% | 102% | 96.8% | 98% | 92.2%
Cc1nc2c(c(-c3ccccc3)n1)Cc1c(ccc3ccccc13)O2 | 107% | 89.1% | 92.2% | 110% | 102% | 87.5% | 70.8% | 83.8% | 91.5% | 107%
Cc1ccccc1NC(=O)Cn1cc(CN2CCN(c3ccnc4cc(Cl)ccc34)CC2)nn1 | 98.5% | 105% | 85.8% | 93.3% | 100% | 81.4% | 91.2% | 84.3% | 97.7% | 100%
O=C1C(c2c(O)[nH]c3ncccc23)=Nc2ccccc21 | 77.9% | 93.8% | 68.1% | 96.4% | 88.2% | 73% | 75.4% | 79.6% | 76.3% | 123%
